ssDAF12 agonist = S. stercoralis DAF-12 activation, primary screen; hit rate 1% among 370,000; activation, % at 6.8 µM; HEK293 ssDAF-12/GRIP1 lit1-tk-luc reporter, luminescence; % of 3 µM dafachronic acid response; AID 652126;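 active = activation above the mean over all tested compounds plus 3 SD, cut at about 0.9% in these data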;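 also: 0% = DMSO-only wells and 100% = 3 µM delta7-dafachronic acid wells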
hgDAF12 agonist = hgDAF-12 agonism, primary luciferase screen; HEK293 GAL4-hgDAF12 UAS-luciferase reporter, agonist luminescence; normalized to butyrate control; activation, % at 6.8 µM; AID 687014; hit rate 1.8% among 370,000;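 active = activation above a cutoff set at the mean of all screened compounds plus 3 SD, cut at about 10% in these data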;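 also: 0% = DMSO wells and 100% = sodium butyrate wells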
hcDAF12 agonist = activators of H. contortus DAF-12 nuclear receptor | activation, % at 6.8 µM | AID 652067 | hit rate 1.4% among 370,000 | HEK293 hcDAF-12 lit1-tk-luc reporter, luminescence; 0% DMSO, 100% Δ7-dafachronic acid;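 active = activation above the mean of all tested compounds plus 3 SD, cut at about 5.5% in these data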;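 also: 100% = response to 3 µM Δ7-dafachronic acid high control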
SMARCA2 act = activators of SMARCA2 function | activation, % at 9.1 µM | hit rate 1% among 370,000 | MG213 cells, MMTV-luciferase reporter, dexamethasone, overnight; in the data active = activation above about 7.8%;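 also: 0% = vehicle wells and 100% = reference activator wells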
DAX1 inh = inhibitors of DAX1 repression of SF-1 activated StAR promoter; inhibition, % at 6.8 µM; HEK293T StAR-luciferase reporter, SF-1/DAX-1 repression relief; hit rate 1.1% among 370,000;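 active = inhibition above the mean over all tested compounds plus 3 SD, cut at about 3.6% in these data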;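 also: 0% = DAX-1 cells with DMSO and 100% = cells lacking DAX-1 with DMSO; higher inhibition means more luminescence from relief of DAX-1 repression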
Numbers without * were called inactive. A selection: hits, their analogues and other compounds. The true share with any hit is near 4.2%.

Cc1c(C(=O)Nc2nccs2)oc2c(Cl)cccc12 was read as ssDAF12 agonist 1.3*, hgDAF12 agonist 6.6, hcDAF12 agonist 5.4, SMARCA2 act 0.7 and DAX1 inh 1.5.
For Nc1ccc(O)c(-c2nc3ccccc3s2)c1 the results were ssDAF12 agonist 1.2*, hgDAF12 agonist 7.0, hcDAF12 agonist 4.1, SMARCA2 act 3.6 and DAX1 inh 2.0.
Cc1cccc(C(=O)Nc2ccc3c(c2)nc(C)n3C)c1 was read as ssDAF12 agonist 0.5, hgDAF12 agonist 9.1, hcDAF12 agonist 3.5, SMARCA2 act -1.1 and DAX1 inh 3.2.
`Cc1ccc(NC(=O)Nc2cccs2)nc1` gave ssDAF12 agonist -0.4, hgDAF12 agonist 9.1, hcDAF12 agonist 0.1, SMARCA2 act 6.0 and DAX1 inh 0.5.
N=C1SC(c2ccccc2)C(=O)N1c1ncc(Cc2ccccc2)s1 (stereo not drawn) was read as ssDAF12 agonist -0.9, hgDAF12 agonist 12.5*, hcDAF12 agonist 4.1, SMARCA2 act 0.3 and DAX1 inh 0.6.
Screening CCn1cc(C(=O)N2CCc3ccccc32)c(=O)c2cc(S(=O)(=O)N3CCOCC3)ccc21 returned ssDAF12 agonist -0.1, hgDAF12 agonist 4.1, hcDAF12 agonist 5.9*, SMARCA2 act -0.4 and DAX1 inh 0.4.
For O=c1[nH]c(S)c(/C=C2\C=Nc3ccccc32)s1 the results were ssDAF12 agonist 1.2*, hgDAF12 agonist 1.8, hcDAF12 agonist 4.3, SMARCA2 act -0.4 and DAX1 inh -0.1.
For C=CCNc1nc2cc(-c3ccccc3OC)sc2c(=O)n1C the results were ssDAF12 agonist -0.4, hgDAF12 agonist 11.4*, hcDAF12 agonist 1.9, SMARCA2 act 3.9 and DAX1 inh -0.3.
Cc1ccc2nc(CN(C)C(=O)[C@H](CCc3ccccc3)NC(=O)[C@H]3O[C@@H](n4cnc5c(N)ncnc54)[C@H](O)[C@@H]3O)[nH]c2c1 was read as ssDAF12 agonist -1.1, hgDAF12 agonist -0.4, hcDAF12 agonist -0.3, SMARCA2 act -2.8 and DAX1 inh 0.6.
O=C(CO/N=C/c1ccccc1OC(F)F)N1CCc2ccccc21 was read as ssDAF12 agonist -1.0, hgDAF12 agonist 2.7, hcDAF12 agonist 6.5*, SMARCA2 act 0.1 and DAX1 inh 0.3.
Screening COc1ccc(-n2c(C)cc(C3=NNC(=NC4CC4)SC3)c2C)cc1 returned ssDAF12 agonist -0.8, hgDAF12 agonist 5.3, hcDAF12 agonist 3.5, SMARCA2 act 9.8* and DAX1 inh 0.7.
Screening O=C1c2ccccc2NC2(CCCCC2)N1N=C1CCCCC1 returned ssDAF12 agonist -0.5, hgDAF12 agonist 12.0*, hcDAF12 agonist 1.4, SMARCA2 act 0.9 and DAX1 inh 0.7.
Screening O=C(Nc1ccc(S(=O)(=O)Nc2nccs2)cc1)C1=NN(c2ccccc2)C(=O)CC1 returned ssDAF12 agonist 1.2*, hgDAF12 agonist -1.1, hcDAF12 agonist 3.9, SMARCA2 act -0.2 and DAX1 inh 1.0.
CCCCc1c(-c2ccccc2OC)ncn1Cc1ccc(F)c(F)c1 was read as ssDAF12 agonist -0.8, hgDAF12 agonist -2.3, hcDAF12 agonist -0.3, SMARCA2 act -4.0 and DAX1 inh -0.2.
For CC(C)N1CCC(N2CCN(Cc3ccc(-c4ccccc4Cl)o3)CC2CCO)CC1 (stereo not drawn) the results were ssDAF12 agonist -0.7, hgDAF12 agonist -2.3, hcDAF12 agonist 3.1, SMARCA2 act -1.5 and DAX1 inh 0.3.
Screening O=C(O)C(Cc1c[nH]c2ccccc12)NS(=O)(=O)c1ccc2ccccc2c1 (stereo not drawn) returned ssDAF12 agonist 0.5, hgDAF12 agonist 1.0, hcDAF12 agonist 3.7, SMARCA2 act 1.4 and DAX1 inh 0.3.
COC(=O)[C@@]12C[C@@H](CC(=O)NCc3cccs3)C(=O)N(Cc3cccc4ccccc34)C1=CCC(C)(C)C2 was read as ssDAF12 agonist -0.4, hgDAF12 agonist -1.0, hcDAF12 agonist 0.9, SMARCA2 act -5.1 and DAX1 inh 1.8.
CCOc1cccc2sc(N(CCN(CC)CC)C(=O)c3ccc(S(=O)(=O)N4CCCCC4)cc3)nc12 was read as ssDAF12 agonist 2.0*, hgDAF12 agonist -0.3, hcDAF12 agonist -0.5, SMARCA2 act 0.3 and DAX1 inh -0.5.
Screening CCCCCCn1cc(CN2CC(N3CCN(C)CC3)CS2(=O)=O)nn1 (stereo not drawn) returned ssDAF12 agonist -0.4, hgDAF12 agonist 1.3, hcDAF12 agonist 1.2, SMARCA2 act 0.4 and DAX1 inh 2.5.
Screening COC(=O)CNC(=O)COC(=O)/C=C/c1ccccc1[N+](=O)[O-] returned ssDAF12 agonist 2.0*, hgDAF12 agonist 2.7, hcDAF12 agonist 3.6, SMARCA2 act 1.5 and DAX1 inh -0.5.
Screening COC(=O)C1=C(C)N(CC(C)C)C(=S)NC1c1cccc(F)c1 (stereo not drawn) returned ssDAF12 agonist 1.0*, hgDAF12 agonist -1.0, hcDAF12 agonist 0.7, SMARCA2 act -3.6 and DAX1 inh -1.6.
C[C@H](O)[C@@H]1CN2CCc3c([nH]c4ccccc34)[C@@H]2C[C@@H]1N(C)C(=S)NCCc1ccccc1 was read as ssDAF12 agonist 0.3, hgDAF12 agonist 3.1, hcDAF12 agonist 3.9, SMARCA2 act -1.4 and DAX1 inh 2.7.
`O=C(CSc1nnc(COc2ccccc2)n1-c1ccccc1)Nc1ccc2c(c1)OCCO2` gave ssDAF12 agonist -2.0, hgDAF12 agonist -2.7, hcDAF12 agonist -1.6, SMARCA2 act -4.3 and DAX1 inh 1.7.
Cc1cccc(N2CCN(C(=O)CN3C(=O)C4CC=CCC4C3=O)CC2)c1C (stereo not drawn) was read as ssDAF12 agonist 0.4, hgDAF12 agonist 10.6*, hcDAF12 agonist 1.6, SMARCA2 act 0.3 and DAX1 inh 1.5.
c1ccc(CCn2nnc(-c3ccc(N4CCOCC4)cc3)n2)cc1 was read as ssDAF12 agonist -0.8, hgDAF12 agonist 3.2, hcDAF12 agonist -2.9, SMARCA2 act -4.6 and DAX1 inh 0.1.
For COCCCN1C(=O)C(CC(=O)NCc2cccc3ccccc23)CC(C(=O)N2CCCCCC2)=C1C (stereo not drawn) the results were ssDAF12 agonist -1.2, hgDAF12 agonist 1.5, hcDAF12 agonist -1.2, SMARCA2 act -3.9 and DAX1 inh -0.2.
For Clc1ccc2c(c1)[C@H]1OCC[C@H]1[C@@H](c1ccco1)N2 the results were ssDAF12 agonist 0.2, hgDAF12 agonist 7.5, hcDAF12 agonist 4.6, SMARCA2 act 0.8 and DAX1 inh 1.8.
Screening O=C(c1cc2cc(Br)ccc2o1)N1CCOCC1 returned ssDAF12 agonist -1.1, hgDAF12 agonist 6.1, hcDAF12 agonist 1.7, SMARCA2 act 3.1 and DAX1 inh 0.6.
`C/C(=N\NC(=O)c1cccc(O)c1)c1ccc(NC(=O)Cc2ccccc2)cc1` gave ssDAF12 agonist -0.1, hgDAF12 agonist 9.7, hcDAF12 agonist 2.1, SMARCA2 act 3.0 and DAX1 inh 6.8*.
Nn1c(SCC(=O)Nc2ccccc2-c2ccccc2)nnc1-c1cc(-c2ccccc2)n[nH]1 was read as ssDAF12 agonist -1.0, hgDAF12 agonist 1.2, hcDAF12 agonist -0.3, SMARCA2 act -5.5 and DAX1 inh -0.8.
For Cc1nc2ccc(NC(=O)c3ccccc3)cc2s1 the results were ssDAF12 agonist -0.7, hgDAF12 agonist 11.2*, hcDAF12 agonist 2.1, SMARCA2 act 4.0 and DAX1 inh 2.2.
